Data published in PubChem BioAssay (NCATS).
Results filed as inconclusive are left out. Some of the results follow. Active and inactive are the calls of the source. Unless noted, the call rests on the fitted dose curve; in most records, active means well fitted curve in the direction sought with a large enough effect; inconclusive means small, poorly fitted or top-dose-only effect, or another doubt; inactive means no such curve, though single readings can be large; an effect the other way counts as inactive or inconclusive.

Columns and labels:
[1] = target: Rap guanine nucleotide exchange factor 3 (Homo sapiens) (UniProt O95398); experiment: Confirmatory qHTS for antagonist of cAMP-regulated guanine nucleotide exchange factor 3 (EPAC1) (AID 1645880); conditions: EPAC1 Rap1B-BODIPY-GDP exchange, fluorescence; activity, negative = inhibition: at 115 µM (top of the series); further: nearly all actives have a fitted effect of over 55% in size; further: potency means the concentration at half of the fitted maximal effect;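 on activity, negative = inhibition: plate controls were DMSO only for no effect and full effect of the ATA control for full effect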
In short: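 Nucleotide exchange uses 100 nM EPAC1, 250 nM RAP1B-BODIPY-GDP and 50 uM GDP, with compounds in a concentration-titration series. After 5 min at room temperature, fluorescence (480 nm ex/540 nm em) is read every 5 min for 30 min. Data are normalized to control ATA and DMSO.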

[2] = target: Rap guanine nucleotide exchange factor 3 (Homo sapiens) (UniProt O95398); experiment: Confirmatory qHTS for agonist of cAMP-regulated guanine nucleotide exchange factor 3 (EPAC1) (AID 1645881);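 further: EPAC1 catalysed release of BODIPY-GDP from Rap1B seen as fluorescence loss; 100% = effect of cAMP agonist control; nearly all actives have a fitted effect of over 75% in size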
[3] = target: Rap guanine nucleotide exchange factor 4 (Homo sapiens) (UniProt Q8WZA2); experiment: Confirmatory qHTS for agonist of cAMP-regulated guanine nucleotide exchange factor 4 (EPAC2) (AID 1645884);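 further: nucleotide exchange releases bodipy-GDP from Rap1 and this lowers its fluorescence; on the % scale 0 is the no-effect control and ±100 the full control effect; nearly all actives have a fitted effect of over 65% in size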
[4] = target: Rap guanine nucleotide exchange factor 3 (Homo sapiens) (UniProt O95398); experiment: Counterscreen qHTS for agonist of cAMP-regulated guanine nucleotide exchange factor 3 (EPAC1) (AID 1645889); further: nearly all actives have a fitted effect of over 40% in size; further: potency means the concentration at half of the fitted maximal effect; on activation: % of control where 0% means no effect
In short: (§1)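 Measured: fluorescence of BODIPY-GDP bound to Rap1B, which falls as exchange proceeds. Conditions include 50 uM competing GDP, 5 and 30 min reads, and a later cAMP challenge for antagonist detection.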

[5] = target: Rap guanine nucleotide exchange factor 3 (Homo sapiens) (UniProt O95398); experiment: Counterscreen qHTS for antagonist of cAMP-regulated guanine nucleotide exchange factor 3 (EPAC1) (AID 1645888);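 further: fluorescence loss as bound BODIPY-GDP is released from Rap1B; % of control where 0% means no effect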
In short: as §1

[6] = Stat Signaling Pathway (AID 446; active means well fitted curve in either direction with a large enough effect, not every such curve was filed as active;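 further: ME-180 cervical cancer cells given 40 pM IL-6 alongside compound; SIE-controlled beta-lactamase reporter measured as 460/530 nm FRET emission ratio; on the % scale 0 is the no-effect control and ±100 the full control effect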)
In short: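 Reporter line: ME-180 cervical carcinoma, SIE-beta-lactamase. Treatment: compound with 40 pM IL-6, 5 hrs, 37 C, in low-serum OPTI-MEM with 10 mM HEPES pH 7.3. Detection: 460/530 nm fluorescence.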

[7] = target: Glucocorticoid receptor (Homo sapiens) (UniProt P04150); experiment: GR-GFP Redistribution (AID 450;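 active means compounds whose dose series gives a full or clear partial fitted curve of increased nuclear translocation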; further: potency means the concentration at half of the fitted maximal effect); conditions: U2OS GR-GFP nuclear translocation, laser cytometry, 2 h
[8] = target: DNA polymerase eta (Homo sapiens) (UniProt Q9Y253); experiment: qHTS for Inhibitors of Polymerase Eta: Confirmatory Assay for Cherry-picked Compounds (AID 720502); conditions: Pol eta primer extension, TAMRA/BHQ fluorescence, 10 min; further: potency means the concentration at half of the fitted maximal effect
In short: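 Readout: TAMRA dequenching, ex 525/em 598 nm, read at 0 and 10 min. Enzyme: 10 nM human Pol eta, preincubated with compound 15 min RT. Substrate: 50 nM final annealed primer/reporter/template duplex.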

[9] = target: Phosphoglycerate kinase, glycosomal (Trypanosoma brucei brucei) (UniProt P07378); experiment: qHTS for inhibitors of Phosphogylcerate Kinase: Hit Validation Screen (AID 686980); conditions: TbPGK coupled GAPDH assay, Kinase-Glo luminescence; further: potency means the concentration at half of the fitted maximal effect; nearly all actives have a fitted effect of over 65% in size
In short: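 Luminescent ATP detection (Kinase-Glo Plus) follows a 60-minute room-temperature incubation, with wells lacking PGK as controls. Buffer: 100 mM TEA (pH 7.6), 5 mM MgCl2, 0.01% Tween-20. Coupling enzyme GAPDH (100 nM final) supplies unstable 1,3-BPG in-well.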

[10] = target: DNA polymerase iota (Homo sapiens) (UniProt Q9UNA4); experiment: qHTS for Inhibitors of Polymerase Iota: Confirmatory Assay for Cherry-picked Compounds (AID 720496); conditions: Pol iota primer extension, TAMRA/BHQ fluorescence; further: potency means the concentration at half of the fitted maximal effect
In short: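 Step 1: 10 nM Pol iota with compound, 15 min, room temperature. Step 2: 50 nM final quenched DNA substrate added. Step 3: fluorescence (ex 525, em 598 nm) read at 0 and after 10 min.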

[11] = target: Bifunctional 3'-5' exonuclease/ATP-dependent helicase WRN (Homo sapiens) (UniProt Q14191); experiment: qHTS for Inhibitors of WRN Helicase: Confirmatory Assay for Cherry-picked Compounds. (AID 720497); conditions: WRN helicase DNA unwinding, fluorescence kinetic; further: potency means the concentration at half of the fitted maximal effect; nearly all actives have a fitted effect of over 65% in size
In short: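 Helicase activity is tracked as a kinetic fluorescence signal (excitation 525 nm, emission 598 nm) after 100 nM forked duplex DNA and 2 mM ATP are added to 20 nM WRN that has been preincubated 15 min with compound at room temperature.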

[12] = target: DNA polymerase kappa (Homo sapiens) (UniProt Q9UBT6); experiment: qHTS for Inhibitors of Polymerase Kappa: Confirmatory Assay for Cherry-picked Compounds (AID 720501); conditions: purified Pol-kappa, fluorescent strand-displacement substrate; further: potency means the concentration at half of the fitted maximal effect
In short: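 Human Pol-kappa, dispensed at 10 nM, was preincubated with compounds for 15 min at room temperature. Reactions were started with primer/template substrate (50 nM final) carrying a TAMRA reporter strand and BHQ-2-quenched template, and fluorescence (ex 525/em 598 nm) was read at 0 and 10 min.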

[13] = target: RecQ-like DNA helicase BLM (Homo sapiens) (UniProt P54132); experiment: qHTS for Inhibitors of WRN Helicase: BLM Helicase Counterscreen for WRN Inhibitors (AID 720503); conditions: Recombinant BLM helicase DNA unwinding, red fluorescence; further: potency means the concentration at half of the fitted maximal effect; nearly all actives have a fitted effect of over 60% in size
In short: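 Reactions were started with 100 nM DNA substrate and 2 mM ATP (final) after compound and 1 nM BLM stood 15 min at room temperature in Tris-HCl pH 8.0 buffer with NaCl, MgCl2, DTT and Tween-20. Two red-fluorescence reads 15 min apart were normalized against DMSO and no-enzyme wells.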

[14] = AP1 Signaling Pathway (AID 357; active means well fitted curve in either direction with a large enough effect, not every such curve was filed as active;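 further: ME-180 reporter cells stimulated with EGF at its EC50 level; on the % scale 0 is the no-effect control and ±100 the full control effect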); conditions: ME-180 (cervical carcinoma) AP-1-bla reporter, EGF-induced, beta-lactamase ratio, 5 h; at 7.69 µM (top of the series) unless noted
In short: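 Cells are seeded overnight, exposed to compound titrations and an EC50 level of EGF for 5 hours at 37 °C, then loaded with CCF4 dye for 2.5 hours. Beta-lactamase activity under the AP-1 element is read as a blue/green ratio.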

[15] = NFAT Signaling Pathway (AID 444; active means well fitted curve in either direction with a large enough effect, not every such curve was filed as active;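 further: carbachol stimulus at about its EC50 of 1 µM final; on the % scale 0 is the no-effect control and ±100 the full control effect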); conditions: Jurkat NFAT-bla M1, carbachol, beta-lactamase ratio, 5 h; at 7.69 µM (top of the series) unless noted
In short: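 Jurkat cells carrying an NFAT-driven β-lactamase reporter and co-transfected muscarinic M1 receptor were treated with compound plus carbachol (1 uM final, an EC50 level) for 5 h at 37 °C. CCF4 loading followed for 1 h at RT; 460/530 nm ratio gave %activity.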

Glucocorticoid receptor (Homo sapiens), sequence (P04150 whole entry, looked up): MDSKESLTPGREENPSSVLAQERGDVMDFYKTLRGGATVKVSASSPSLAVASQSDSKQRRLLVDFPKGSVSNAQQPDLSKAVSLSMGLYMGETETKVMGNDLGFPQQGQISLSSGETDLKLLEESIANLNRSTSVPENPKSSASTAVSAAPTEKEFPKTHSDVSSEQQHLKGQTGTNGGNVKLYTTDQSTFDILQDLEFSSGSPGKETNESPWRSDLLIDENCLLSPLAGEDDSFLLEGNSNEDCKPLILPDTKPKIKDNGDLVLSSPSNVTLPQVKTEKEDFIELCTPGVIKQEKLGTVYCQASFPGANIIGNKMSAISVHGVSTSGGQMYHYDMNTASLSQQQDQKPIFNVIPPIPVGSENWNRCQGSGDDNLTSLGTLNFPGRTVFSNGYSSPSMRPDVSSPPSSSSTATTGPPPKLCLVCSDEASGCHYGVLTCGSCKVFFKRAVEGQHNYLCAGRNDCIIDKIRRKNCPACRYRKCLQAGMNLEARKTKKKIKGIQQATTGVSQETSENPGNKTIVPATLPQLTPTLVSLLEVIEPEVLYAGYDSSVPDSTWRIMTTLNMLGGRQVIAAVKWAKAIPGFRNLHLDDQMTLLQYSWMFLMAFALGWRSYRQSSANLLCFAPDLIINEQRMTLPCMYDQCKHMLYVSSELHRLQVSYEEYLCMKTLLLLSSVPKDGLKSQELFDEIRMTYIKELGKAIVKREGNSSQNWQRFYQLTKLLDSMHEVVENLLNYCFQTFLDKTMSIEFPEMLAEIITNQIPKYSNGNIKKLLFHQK
Rap guanine nucleotide exchange factor 4 (Homo sapiens), sequence (Q8WZA2 whole entry, looked up): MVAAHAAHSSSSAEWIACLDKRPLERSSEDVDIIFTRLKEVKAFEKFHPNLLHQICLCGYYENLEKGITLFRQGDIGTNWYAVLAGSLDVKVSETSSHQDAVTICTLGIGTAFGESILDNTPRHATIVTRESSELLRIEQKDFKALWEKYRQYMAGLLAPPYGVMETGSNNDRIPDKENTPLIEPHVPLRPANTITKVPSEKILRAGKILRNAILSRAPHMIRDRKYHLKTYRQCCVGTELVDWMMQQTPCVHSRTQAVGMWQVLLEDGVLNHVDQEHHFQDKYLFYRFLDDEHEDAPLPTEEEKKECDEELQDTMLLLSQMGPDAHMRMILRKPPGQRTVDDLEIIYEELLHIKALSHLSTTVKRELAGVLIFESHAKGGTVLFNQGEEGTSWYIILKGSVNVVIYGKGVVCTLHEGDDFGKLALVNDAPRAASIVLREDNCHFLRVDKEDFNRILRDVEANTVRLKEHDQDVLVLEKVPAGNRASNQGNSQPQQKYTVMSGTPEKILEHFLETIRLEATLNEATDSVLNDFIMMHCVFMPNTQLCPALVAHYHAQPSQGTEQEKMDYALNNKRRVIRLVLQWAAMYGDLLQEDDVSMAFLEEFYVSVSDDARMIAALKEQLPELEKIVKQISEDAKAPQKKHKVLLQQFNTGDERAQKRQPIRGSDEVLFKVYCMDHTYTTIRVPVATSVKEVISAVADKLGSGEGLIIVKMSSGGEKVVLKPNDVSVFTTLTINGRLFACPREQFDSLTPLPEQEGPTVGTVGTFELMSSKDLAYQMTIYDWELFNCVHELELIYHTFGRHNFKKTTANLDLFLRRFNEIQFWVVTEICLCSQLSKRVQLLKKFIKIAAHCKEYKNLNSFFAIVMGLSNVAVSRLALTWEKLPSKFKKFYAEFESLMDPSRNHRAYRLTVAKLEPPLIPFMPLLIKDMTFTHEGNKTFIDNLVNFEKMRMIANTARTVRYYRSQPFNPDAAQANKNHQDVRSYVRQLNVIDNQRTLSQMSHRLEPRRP
Rap guanine nucleotide exchange factor 3 (Homo sapiens), sequence (O95398 whole entry, looked up): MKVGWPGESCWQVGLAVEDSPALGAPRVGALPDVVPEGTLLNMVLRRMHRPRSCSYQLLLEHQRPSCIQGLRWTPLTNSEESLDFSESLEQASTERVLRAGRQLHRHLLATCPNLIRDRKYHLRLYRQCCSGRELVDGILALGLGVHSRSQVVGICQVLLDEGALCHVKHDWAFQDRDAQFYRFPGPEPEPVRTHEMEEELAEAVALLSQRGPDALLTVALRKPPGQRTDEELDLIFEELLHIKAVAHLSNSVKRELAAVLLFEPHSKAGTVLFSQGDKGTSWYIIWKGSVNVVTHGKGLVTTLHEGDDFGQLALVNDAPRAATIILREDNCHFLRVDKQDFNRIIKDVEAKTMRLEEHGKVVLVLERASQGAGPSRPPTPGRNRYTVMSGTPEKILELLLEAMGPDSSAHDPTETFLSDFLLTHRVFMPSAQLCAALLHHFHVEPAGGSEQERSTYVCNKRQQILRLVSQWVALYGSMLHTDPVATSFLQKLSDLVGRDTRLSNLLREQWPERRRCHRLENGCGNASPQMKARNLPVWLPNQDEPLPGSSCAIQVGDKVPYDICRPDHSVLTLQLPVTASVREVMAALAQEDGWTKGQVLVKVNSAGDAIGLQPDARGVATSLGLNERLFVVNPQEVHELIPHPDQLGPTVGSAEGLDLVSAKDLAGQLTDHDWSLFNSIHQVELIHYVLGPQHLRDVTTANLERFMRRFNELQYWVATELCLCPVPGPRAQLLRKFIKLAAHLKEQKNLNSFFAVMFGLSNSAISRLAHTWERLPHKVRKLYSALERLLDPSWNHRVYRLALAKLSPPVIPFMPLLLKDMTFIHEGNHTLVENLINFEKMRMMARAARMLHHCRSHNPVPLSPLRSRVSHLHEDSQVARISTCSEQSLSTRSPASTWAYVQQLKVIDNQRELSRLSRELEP
DNA polymerase eta (Homo sapiens), sequence (Q9Y253 whole entry, looked up): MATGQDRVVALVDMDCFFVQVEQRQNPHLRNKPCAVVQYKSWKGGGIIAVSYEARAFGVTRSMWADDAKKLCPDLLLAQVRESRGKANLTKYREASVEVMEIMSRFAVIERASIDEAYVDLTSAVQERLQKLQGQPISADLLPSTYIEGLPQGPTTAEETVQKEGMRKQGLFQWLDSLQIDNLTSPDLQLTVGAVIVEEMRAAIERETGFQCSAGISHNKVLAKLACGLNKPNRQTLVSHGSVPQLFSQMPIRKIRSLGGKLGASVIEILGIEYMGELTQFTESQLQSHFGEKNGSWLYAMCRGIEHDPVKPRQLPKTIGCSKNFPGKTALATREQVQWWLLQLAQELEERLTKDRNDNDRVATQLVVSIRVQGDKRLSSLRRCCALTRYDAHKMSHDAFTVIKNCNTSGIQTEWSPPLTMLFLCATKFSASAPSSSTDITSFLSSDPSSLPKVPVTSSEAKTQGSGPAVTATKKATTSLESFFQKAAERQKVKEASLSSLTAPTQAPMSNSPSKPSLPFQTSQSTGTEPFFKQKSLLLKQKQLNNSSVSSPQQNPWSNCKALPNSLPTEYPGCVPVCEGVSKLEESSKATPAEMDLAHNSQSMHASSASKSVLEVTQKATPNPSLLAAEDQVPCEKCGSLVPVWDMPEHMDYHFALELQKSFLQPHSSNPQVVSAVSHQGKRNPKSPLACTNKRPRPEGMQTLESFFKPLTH
RecQ-like DNA helicase BLM (Homo sapiens), sequence (P54132 whole entry, looked up): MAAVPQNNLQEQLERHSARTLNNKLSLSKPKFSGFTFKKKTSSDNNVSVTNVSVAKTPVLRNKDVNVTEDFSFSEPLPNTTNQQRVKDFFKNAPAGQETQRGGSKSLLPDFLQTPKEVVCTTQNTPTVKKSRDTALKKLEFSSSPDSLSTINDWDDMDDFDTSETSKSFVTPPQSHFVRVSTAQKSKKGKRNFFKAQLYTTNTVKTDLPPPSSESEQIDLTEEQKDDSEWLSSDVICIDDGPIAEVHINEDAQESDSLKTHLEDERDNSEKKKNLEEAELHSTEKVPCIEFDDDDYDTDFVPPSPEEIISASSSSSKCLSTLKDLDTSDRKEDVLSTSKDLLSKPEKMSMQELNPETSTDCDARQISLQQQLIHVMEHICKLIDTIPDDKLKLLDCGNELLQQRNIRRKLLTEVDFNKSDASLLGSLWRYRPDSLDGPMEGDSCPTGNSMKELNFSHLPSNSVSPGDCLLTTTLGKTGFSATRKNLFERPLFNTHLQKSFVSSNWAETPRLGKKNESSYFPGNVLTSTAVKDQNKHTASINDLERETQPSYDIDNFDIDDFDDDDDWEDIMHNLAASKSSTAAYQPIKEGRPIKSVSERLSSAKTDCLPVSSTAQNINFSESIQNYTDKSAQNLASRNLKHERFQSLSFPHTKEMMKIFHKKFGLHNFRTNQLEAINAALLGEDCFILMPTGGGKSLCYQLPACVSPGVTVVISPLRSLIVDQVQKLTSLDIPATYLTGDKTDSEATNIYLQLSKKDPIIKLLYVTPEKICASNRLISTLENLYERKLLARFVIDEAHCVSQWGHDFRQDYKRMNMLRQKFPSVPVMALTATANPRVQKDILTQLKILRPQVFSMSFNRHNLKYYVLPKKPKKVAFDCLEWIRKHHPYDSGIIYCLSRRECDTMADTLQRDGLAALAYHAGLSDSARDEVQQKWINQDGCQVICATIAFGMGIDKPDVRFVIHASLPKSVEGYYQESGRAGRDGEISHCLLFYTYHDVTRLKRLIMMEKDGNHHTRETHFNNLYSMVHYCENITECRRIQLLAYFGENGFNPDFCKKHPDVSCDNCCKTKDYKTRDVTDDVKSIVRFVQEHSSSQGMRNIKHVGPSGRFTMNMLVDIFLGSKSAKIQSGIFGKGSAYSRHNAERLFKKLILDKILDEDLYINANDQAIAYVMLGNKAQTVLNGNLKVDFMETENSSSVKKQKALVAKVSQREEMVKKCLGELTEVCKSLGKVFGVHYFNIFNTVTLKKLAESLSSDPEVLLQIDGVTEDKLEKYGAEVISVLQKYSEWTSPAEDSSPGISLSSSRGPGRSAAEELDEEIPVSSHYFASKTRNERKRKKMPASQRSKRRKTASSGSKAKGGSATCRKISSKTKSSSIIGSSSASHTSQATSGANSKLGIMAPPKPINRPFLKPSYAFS

CN(C)c1ccc2nc3c(=O)[nH]c(=O)nc-3n(CC(O)C(O)C(O)CO)c2c1 (configuration not stated)
inactive: Potency [1] | Potency [2] | activation [3] -84.9% [at 17.1 µM, percent relative to cAMP agonist control]
active: Potency [4] 11.2 µM

CC1CN(C(=O)CCC(=O)NCc2ccc(F)cc2)c2ccccc2S1 (configuration not stated)
inactive: Potency [1] | Potency [2] | activation [3] -4.63% [at 17.1 µM, percent relative to cAMP agonist control] | activity change, negative = inhibition [5] -2.67% [at 30.8 µM] | activation [4] 31.5% [at 30.8 µM]

Cc1ccc(S(=O)(=O)NCc2ccccc2)cc1C(=O)N1CCCC(C(F)(F)F)C1 (configuration not stated)
inactive: Potency [1] | Potency [2] | Potency [3] | Potency [5] | Potency [4]

COc1ccc(/C=C2/C(=O)N(CC3CCCO3)C(=S)N2C)c(OC)c1 (configuration not stated)
active: Potency [1] 84.9 µM
inactive: Potency [2] | Potency [3] | Potency [4]

COCCCNC(=O)C(C#N)c1nc2ccccc2nc1N1CCN(Cc2ccccc2)CC1 (configuration not stated)
inactive: outcome [6] | Potency [7] > 20.6 µM | Potency [2] | Potency [3] | Potency [5] | Potency [4]
active: Potency [1] 75.7 µM

NS(=O)(=O)c1cccc(Nc2nc3ccccc3nc2NS(=O)(=O)c2ccc(Cl)cc2)c1
inactive: Potency [2] | Potency [3] | Potency [4]
active: Potency [1] 75.7 µM

COc1ccc2nc(N3C(=O)C(O)=C(C(=O)c4ccco4)C3c3ccc(C)o3)sc2c1 (configuration not stated)
inactive: Potency [2] | Potency [3] | Potency [5] | Potency [4]
active: Potency [1] 26.9 µM

Cc1cc(C(=O)N/N=C/c2ccc(O)c([N+](=O)[O-])c2)c(C)n1-c1ccc(F)cc1
inactive: Potency [2] | Potency [3] | Potency [5] | Potency [4]
active: Potency [8] 75.7 µM | Potency [1] 42.6 µM

O=c1ccc2c(-c3ccccc3S(=O)(=O)O)c3ccc(O)c(O)c3oc-2c1O
active: Potency [9] 0.366 µM | Potency [10] 0.597 µM | Potency [11] 0.541 µM | Potency [12] 1.06 µM | Potency [8] 1.07 µM | Potency [13] 0.136 µM | Potency [1] 7.94 µM
inactive: Potency [2] | activation [3] -12% [at 17.1 µM, percent relative to cAMP agonist control] | activity change, negative = inhibition [5] -28.7% [at 30.8 µM] | activation [4] -15.5% [at 30.8 µM]

O=C(c1ccccc1)C(c1ccccc1)c1ccccc1
inactive: Potency [1] | Potency [2] | activation [3] 0.697% [at 17.1 µM, percent relative to cAMP agonist control] | activity change, negative = inhibition [5] 2.63% [at 30.8 µM] | activation [4] 12.8% [at 30.8 µM]

CCOC(=O)CSc1nc2c(c(=O)n(C)c(=O)n2C)n1Cc1ccccc1F
inactive: Potency [1] | Potency [2] | Potency [3] | Potency [5] | Potency [4]

O=S(=O)(O)c1cc(O)c2cc(Nc3ccccc3)ccc2c1
active: Potency [1] 37.9 µM
inactive: Potency [2] | Potency [3] | Potency [5] | Potency [4]

CCC(NC(=O)Nc1ncccc1C)(C(F)(F)F)C(F)(F)F
inactive: activity change, negative = inhibition [14] 11.9% [at 17.2 µM] | activity change, negative = inhibition [15] -12% [at 17.2 µM] | outcome [6] | Potency [7] > 20.6 µM | Potency [1] | Potency [2] | Potency [3] | Potency [5] | Potency [4]

CCc1c(C)c(C#N)c2nc3ccccc3n2c1-n1nc(C)cc1C
inactive: activity change, negative = inhibition [14] -8.93% [at 17.2 µM] | activity change, negative = inhibition [15] -9.34% [at 17.2 µM] | outcome [6] | Potency [7] > 20.6 µM | Potency [1] | Potency [2] | activation [3] 5.42% [at 17.1 µM, percent relative to cAMP agonist control] | activity change, negative = inhibition [5] 12.9% [at 30.8 µM] | activation [4] 30.6% [at 30.8 µM]

Cc1cc(=O)oc2cc(NC(=O)C(C)Oc3ccccc3)ccc12 (configuration not stated)
inactive: Potency [1] | Potency [2] | Potency [3] | Potency [5] | Potency [4]

Cc1ccc(SCCSc2ncccn2)cc1
inactive: Potency [1] | Potency [2] | activation [3] -2.5% [at 17.1 µM, percent relative to cAMP agonist control] | activity change, negative = inhibition [5] -17.4% [at 30.8 µM] | activation [4] -4.72% [at 30.8 µM]

CCCN(C(=O)COC(=O)COc1c(C)cccc1C)c1c(N)n(Cc2ccccc2)c(=O)[nH]c1=O
inactive: Potency [1] | Potency [2] | Potency [3] | Potency [5] | Potency [4]

COc1ccc(OC)c(C(C[N+](=O)[O-])c2c(C)cc3ccccn23)c1 (configuration not stated)
inactive: Potency [1] | Potency [2] | Potency [3] | Potency [5] | Potency [4]

O=C(/C=N/O)NCCCN1CCOCC1
inactive: activity change, negative = inhibition [14] -1.51% [at 17.2 µM] | activity change, negative = inhibition [15] 14.3% [at 17.2 µM] | outcome [6] | Potency [7] > 20.6 µM | Potency [1] | Potency [2] | Potency [3] | Potency [5]

CCC(=O)N1N=C(c2ccc(Cl)cc2)CC1c1ccco1 (configuration not stated)
inactive: Potency [1] | Potency [2] | Potency [3] | Potency [5] | Potency [4]

CC1=C(C(=O)OCc2ccccc2)C(c2ccc(Cl)cc2Cl)NC(=O)N1CCCCCC(=O)O (configuration not stated)
inactive: Potency [2] | Potency [3] | Potency [5] | Potency [4]
active: Potency [1] 75.7 µM
